An excerpt weighted towards active compounds, which were near 1.5% of everything screened.
NSD2 HMT inh – blocks human histone methyltransferase NSD2 | NSD2 peptide methylation, AlphaScreen, 120 min | inhibition, % at 12.5 µM | 310,000 compounds, 0.54% hits; in the data active = inhibition above about 50%
Casp6 inh – blocks human caspase-6 cleavage activity; AID 686996; purified caspase-6, Z-VEID-R110 cleavage fluorescence; P55212; inhibition, % at 12.5 µM; 350,000 compounds, 0.53% hits;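 active = mean inhibition across replicates at least about 35%, with every replicate also reaching that limit, limit read from the data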;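 also: 0% = median of neutral control wells and 100% = no fluorescence left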
RAD52 anneal inh – blocks human RAD52 DNA annealing; P43351; recombinant RAD52 DNA annealing, FRET fluorescence; inhibition, % at 18.7 µM; 360,000 compounds, 0.46% hits; AID 651710;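 active = every replicate showing at least 50% inhibition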
MLL AF4-AF9 inh – inhibitors of human MLL-AF4/AF9 interaction; P42568; AID 651704; 350,000 compounds, 0.47% hits; AlphaScreen, biotin-AF4 peptide binding to FLAG-AF9; inhibition, % at 10 µM;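 active = every replicate reaching a set inhibition limit, whatever the replicate mean, cut at about 25% in these data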;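 also: 0% = plate neutral control median and 100% = total signal loss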
Target sequence (P42568 whole entry, looked up): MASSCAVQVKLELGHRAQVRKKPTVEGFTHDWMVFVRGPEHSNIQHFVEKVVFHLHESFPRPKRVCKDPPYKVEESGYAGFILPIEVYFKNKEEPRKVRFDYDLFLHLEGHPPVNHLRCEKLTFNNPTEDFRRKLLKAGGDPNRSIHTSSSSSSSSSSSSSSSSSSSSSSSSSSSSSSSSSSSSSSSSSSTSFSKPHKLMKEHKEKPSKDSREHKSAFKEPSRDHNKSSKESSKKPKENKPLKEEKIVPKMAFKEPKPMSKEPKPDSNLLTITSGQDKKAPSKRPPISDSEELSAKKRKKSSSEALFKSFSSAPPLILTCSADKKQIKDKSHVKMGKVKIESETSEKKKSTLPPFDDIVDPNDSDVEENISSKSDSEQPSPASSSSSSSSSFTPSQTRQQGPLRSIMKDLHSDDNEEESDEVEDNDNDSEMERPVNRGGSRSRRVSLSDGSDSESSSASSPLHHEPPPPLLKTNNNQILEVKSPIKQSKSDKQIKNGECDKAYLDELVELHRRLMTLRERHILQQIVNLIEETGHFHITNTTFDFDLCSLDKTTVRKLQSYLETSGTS
miR-122 sensor – inhibitors of miR-122 in Huh7 cells. Huh7 miR-122 Renilla luciferase sensor, 48 h; neutral wells = 0, positive control = 100. activation (reporter increase), % at 12.5 µM. 340,000 compounds, 0.3% hits. AID 602342;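 active = mean replicate activation score at least 90 and every replicate individually at or above 90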;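 also: higher luciferase means less miR-122 activity so hits act as miR-122 inhibitors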
AlphaScreen art – AlphaScreen assay artifact in NSD2 counter-screen. shares compounds with NSD2 HMT inh. AlphaScreen artifact counterscreen, preloaded methylated H4 peptide. AC35, µM (top dose mostly 10 µM), for the others: top-dose activity change, negative = signal loss. 1,500 compounds, 9.4% hits. AID 1053174; call rule not given here
* marks the source's active call; other numbers are inactive results; i = inactive; x = no result shown; [ ] = remark or other dose.

SMILES	NSD2 HMT inh	Casp6 inh	RAD52 anneal inh	MLL AF4-AF9 inh	miR-122 sensor	AlphaScreen art
CCCCNC(=O)c1c(N)n(CCCOC)c2nc3ccccc3nc12	106.0*	x	x	x	81.9	11.1%
O=C(Cc1ccccn1)N1CCCCN2[C@H](CO)[C@@H](c3ccc(C#Cc4ccccc4)cc3)[C@@H]2C1	x	-1.3	-49.7	-1.9	-6.2[16.7 µM]	x
O=C(O)[C@@H]1[C@@H](CO)[C@@H]2Cn3c(ccc(-c4cncnc4)c3=O)[C@H]1N2C(=O)NC1CCCC1	x	0.2	-2.0	-1.8	-6.4[16.7 µM]	x
Nc1ccc(C2(c3ccc(N)cc3)CN3CCC2CC3)cc1	176.4*	x	x	x	-2.9	-16.8%
CC(C)NC(=O)N1[C@@H]2c3ccc(-c4cccc(C(=O)N(C)C)c4)c(=O)n3C[C@H]1[C@H](CO)[C@H]2C(=O)O	x	-0.6	2.9	-0.8	x	x
COCCN1C(=O)/C(=C/c2c(OC)cc(OC)cc2OC)C(=O)N(c2ccccc2)C1=O	51.7*	-1.9	-48.4	-0.5	x	-1.5%
Cc1cccc(N=Nc2ccc(N(C)C)cc2)c1	50.8*	1.9	0.2	26.6*	19.6	8.41µM*
COC(=O)[C@@H]1[C@@H](CO)[C@@H]2Cn3c(ccc(/C=C/c4ccccc4)c3=O)[C@H]1N2C(=O)C1CC1	x	0.2	10.5	-8.5	x	x
C[C@@H]1CN([C@@H](C)CO)C(=O)c2c(c3ccccc3n2C)-c2ccccc2CO[C@H]1CN(C)C(=O)Oc1ccccc1	x	-1.4	-8.4	10.6	x	x
CCOc1cc(/C=C2\C(=O)NC(=O)N(CCc3ccc(F)cc3)C2=O)ccc1O	53.5*	10.2	-116.9	0.8	4.1	-7.7%
CCOC(=O)c1c(NS(=O)(=O)c2ccccc2)n(CCCOC)c2nc3ccccc3nc12	68.2*	x	x	x	x	4.5%
Nc1c(C(=O)NCC2CCCO2)c2nc3ccccc3nc2n1Cc1ccco1 (stereo not given)	-9.0	3.5	-63.9	x	-1.1	x
COc1ccc(C#Cc2ccc([C@@H]3[C@H](CO)N4CCCCN(C(=O)Cc5ccncc5)C[C@@H]34)cc2)cc1	x	-0.3	-68.5	0.3	6.4[16.7 µM]	x
O=C1NC(=O)C(Sc2ccccc2[N+](=O)[O-])C(=O)N1	85.4*	37.7*	1.0	1.4	0.9	-4.2%
O=C(Cc1cccnc1)N1CCCCN2[C@H](CO)[C@@H](c3ccc(/C=C/c4ccccc4)cc3)[C@@H]2C1	x	0.5	-33.0	9.0	-2.1[16.7 µM]	x
O=[N+]([O-])c1ccc(N(CCO)CCO)c2c1no[n+]2[O-]	134.6*	-6.0	-407.8	2.1	-5.3	-1.5%
COCCNC(=O)c1c(NC(=O)c2ccc(Br)o2)n(Cc2ccccc2)c2nc3ccccc3nc12	5.8	x	x	x	-10.1	x
COC(=O)[C@@H]1[C@@H](CO)[C@@H]2Cn3c(ccc(C4=CCCC4)c3=O)[C@H]1N2CC1CCCCC1	x	1.4	-17.9	3.3	-2.4[16.7 µM]	x
COC(=O)[C@@H]1[C@@H](CO)[C@@H]2Cn3c(ccc(-c4ccccc4)c3=O)[C@H]1N2CC1CCOCC1	x	0.5	1.7	-0.1	-0.9[16.7 µM]	x
CCN1/C(=C/C=C/C2=[N+](CC)c3ccccc3C2(C)C)C(C)(C)c2ccccc21	55.0*	-30.2	i	3.1	-22.6	-10.8%
Cc1ccc(N2C(=O)NC(=O)/C(=C/c3ccc(OC(=O)c4cccs4)cc3)C2=O)cc1	127.4*	x	x	x	-6.8	-4.1%
O=C(Cc1ccncc1)N1CCCCN2[C@@H](CO)[C@@H](c3ccc(C#CC4(O)CCCC4)cc3)[C@@H]2C1	x	-1.2	-3.0	0.1	5.4[16.7 µM]	x
CCCC(=O)Nc1ccc(N2CCN(CC)CC2)c(Cl)c1	6.0	x	x	x	6.9	x
COC1C(O)C(C)OC(OC2C(Oc3cccc4c(O)c5c(=O)oc6ccc(C)c7c(=O)oc(c34)c5c67)OC(C)C(O)C2O)C1O (stereo not given)	66.1*	6.3	-12.2	-2.2	-10.6	-12.2%
COC(=O)[C@@H]1[C@@H](CO)[C@@H]2Cn3c(ccc(-c4cccnc4)c3=O)[C@H]1N2S(=O)(=O)c1ccccc1F	x	-0.8	-0.6	-1.8	-1.0[16.7 µM]	x
SMILES	NSD2 HMT inh	Casp6 inh	RAD52 anneal inh	MLL AF4-AF9 inh	miR-122 sensor	AlphaScreen art
O=[N+]([O-])c1ccccc1Cl	x	-3.5	-5.0	x	3.3	x
Cc1ccc(N2C(=O)NC(=O)/C(=C\C=C\c3ccco3)C2=O)cc1	76.2*	9.1	-217.6	-13.1	-8.4	-5.7%
Clc1ccccc1Nc1ncnc(-n2cccc2)n1	128.4*	x	x	x	3.0	-5.4%
CCNCCNc1ccc([N+](=O)[O-])c2cccnc12	100.5*	-3.8	5.9	-1.8	-7.7	-4.4%
Cc1ccc(OC(=O)N(C)C[C@@H]2OCc3ccccc3-c3c(n(C)c4ccccc34)C(=O)N([C@@H](C)CO)C[C@H]2C)cc1	x	0.8	14.9	8.2	x	x
CN(C)c1ccccc1	-3.4	-1.3	5.8	-2.5	-7.7	x
CCCC(=O)NC1=C(N2CC2)C(=O)C(NC(=O)CCC)=C(N2CC2)C1=O	92.1*	21.3	-11.6	-0.3	-5.9	-1.2%
CN(C)C(=O)On1c(-c2ccccc2)nc2ccc(Cl)cc21	0.7	x	x	x	0.8	x
COCCCn1c(N)c(C(=O)OCCOC)c2nc3ccccc3nc21	72.6*	x	x	x	-2.4	-2.9%
O=C(Cc1cccnc1)N1CCCCN2[C@H](C1)[C@@H](c1ccc(C#CC3(O)CCCC3)cc1)[C@@H]2CO	x	-1.1	-4.6	-4.2	5.9[16.7 µM]	x
CC(=O)N(C)C1=Nc2ccc(Cl)cc2C(c2ccccc2)=[N+]([O-])C1	54.4*	-4.2	-5.0	-0.8	-1.8	-1.7%
COCCCNC(=O)c1c(NC(=O)c2ccco2)n(Cc2ccccc2)c2nc3ccccc3nc12	105.6*	x	x	x	-0.7	1.9%
Nc1c(C(=O)NC2CCCC2)c2nc3ccccc3nc2n1CC1CCCO1 (stereo not given)	81.7*	x	x	x	4.2	26.6%
Cc1ccc(C2(O)CN3CCC2CC3)cc1 (stereo not given)	-1.3	0.7	-2.2	-2.3	x	x

Screening results as filed in PubChem.
